Screens deposited in PubChem by The Scripps Research Institute Molecular Screening Center.
FBW7 activator: human FBW7 E3 ligase activation, primary screen; Q969H0; AlphaScreen FBW7–phospho-cyclin E peptide binding, activator screen; normalized activity (activation), % at 26.1 µM; hit rate 0.13% among 650,000; AID 1259310; in the data active = normalized activity above about 1.9%;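 note: purified mutant Fbw7 with reduced substrate affinity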
GPR151 activ: activators of human GPR151; hit rate 1% among 650,000; PathHunter beta-arrestin GPR151 cells, luminescence; Q8TDV0; activation, % at 11.2 µM; in the data active = activation above about 4.9%;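 note: 0% = median of compound wells and 100% = cells with positive control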
TEAD-YAP inh: TEAD-YAP interaction inhibition; HEK-TIYL cells, TEAD-Gal4/YAP UAS-luciferase luminescence; inhibition, % at 9.12 µM; hit rate 1.4% among 640,000; AID 1259422; in the data active = inhibition above about 32%;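 note: 0% = median of test compound wells and 100% = reference inhibitor wells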
MITF inh: human MITF inhibition, primary screen | hit rate 0.91% among 650,000 | AlphaScreen MITF homodimerization, bead proximity signal | inhibition, % at 2.6 µM | O75030; in the data active = inhibition above about 50%;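 note: 0% = vehicle wells with protein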
GPR151 conf act: confirmation of human GPR151 activators | 6,700 tested, under 10 active | shares compounds with GPR151 activ | activation, % at 11.2 µM | GPR151 PathHunter beta-arrestin cells, luminescence, 90 min; % of EA-reagent control over plate median;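 active = mean percent activation across replicates above the confirmation screen cutoff of 4.91%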
GPR119 counter: GPR119 activation, counter-screen for GPR151 activators; GPR119 PathHunter beta-arrestin cells, luminescence, 90 min; 0 = compound-well median, 100 = enzyme-acceptor control; hit rate 0.3% among 6,700; activation, % at 11.2 µM; shares compounds with GPR151 activ; AID 1508611;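 active = mean percent activation in the counterscreen above 29.09%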;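 note: counterscreen on off-target GPR119 to flag nonselective hits from the GPR151 activator screen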
Target sequence (Q8TDV5 whole entry, looked up): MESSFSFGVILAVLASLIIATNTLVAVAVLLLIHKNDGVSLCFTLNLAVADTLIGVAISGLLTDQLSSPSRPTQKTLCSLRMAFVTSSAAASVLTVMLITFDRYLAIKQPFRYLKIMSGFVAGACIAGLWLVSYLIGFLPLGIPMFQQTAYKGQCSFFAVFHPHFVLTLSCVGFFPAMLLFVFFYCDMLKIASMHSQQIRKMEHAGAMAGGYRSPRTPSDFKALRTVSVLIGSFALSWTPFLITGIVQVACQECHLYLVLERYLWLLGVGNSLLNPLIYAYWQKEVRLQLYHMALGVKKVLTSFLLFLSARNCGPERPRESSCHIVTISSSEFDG
Starred values were filed as active, the others as inactive; / = no result given. Most compounds without a hit are left out; they make up all but 3.5% or so of the library.

SMILES	FBW7 activator	GPR151 activ	TEAD-YAP inh	MITF inh	GPR151 conf act	GPR119 counter
CC(=O)Nc1ccc(NC(=O)c2cccc(N3CCCC3CO)n2)cc1 (stereo not drawn)	0	5.6*	9	-6	0	-4
CCCC(=O)Nc1ccc(OC)c(NC(=O)CSc2nnc(-c3cccs3)n2C)c1	0	0	-2	1	/	/
COC(=O)c1cc(OC)c(OC)cc1NC(=O)CCN1C(=O)c2ccccc2C1=O	0	5.9*	-1	-8	0	2
CC(C)(C)c1ccc(/C=N/Nc2ccc(S(N)(=O)=O)cc2[N+](=O)[O-])cc1	0	5.0*	3	4	1	-13
Cc1ccccc1C(=O)NC(C)c1nnc2n1CCN(Cc1ccc(F)cc1)CC2 (stereo not drawn)	0	6.5*	-1	3	0	11
Nc1c(Cl)cc(-n2c(-c3ccccc3)n[nH]c2=S)cc1Cl	0	5.5*	5	-1	0	-3
COc1ccc(C(=O)Nc2ccc(C(=O)NCCc3ccccc3)cc2)cc1	0	5.2*	-6	9	0	-4
Cc1sc2nc(C(C)C)n3c(=O)n(CC(=O)NCc4ccco4)nc3c2c1C	0	-1	5	14	/	/
O=C(Nc1ccc2c(c1)CN(C(=O)Cn1c(=O)oc3ccccc31)CC2)C1CCCO1 (stereo not drawn)	0	6.8*	-2	13	-1	-7
C[C@H]1NC(=O)[C@@H]2C[C@H](NCc3cccc4cccnc34)CN2C1=O	0	8.6*	4	12	0	11
Cc1ccccc1C(=O)Nc1ccccc1NC(=O)Nc1cccs1	0	12*	-13	10	0	4
CCCN(CCC)C(=O)c1c(NC(=O)c2cccnc2)sc2c1CCCCC2	0	0	-5	-4	/	/
O=C(NCc1nc2ccccc2[nH]1)c1csc(N2CCC(N3CCOCC3)CC2)n1	0	-1	6	8	/	/
COc1ccccc1C1C=C(c2ccc(I)cc2)Nc2ncnn21 (stereo not drawn)	0	7.4*	3	2	0	-8
COc1ccc(CN2CCC(O)CC2)c(OC)c1	0	1	3	32	/	/
COc1cc(S(=O)(=O)N2CC(C)OC(C)C2)ccc1Br (stereo not drawn)	0	-1	-4	3	/	/
CCOC(=O)CSc1nnc2c3c(C)c(C)sc3ncn12	0	5.8*	-5	0	0	2
COc1cccc(CC2(CO)CCN(C(=O)CN3CCCC(c4ccccc4)C3)CC2)c1 (stereo not drawn)	0	5.2*	0	7	0	5
O=C(NCC1(c2ccccc2)CCOCC1)C1CC12CCN(C(=O)c1ccccc1)CC2 (stereo not drawn)	0	-1	-6	0	/	/
CN(C)CCOC1=Cc2ccccc2Sc2ccc(Cl)cc21	1	5.7*	/	12	0	-6
Cc1nc2ccccn2c1C(=O)NCCCN1CCOCC1	0	4.9*	1	-3	0	1
COc1ccc(NC(=O)CSc2nc3ccccc3o2)cc1	1	3	-55	-3	/	/
O=C(NCCO)c1ccn[nH]1	0	6.0*	11	0	0	-8
COc1ccc(CCNc2nc(-c3c(C)nn(C)c3C)ncc2C)cc1	0	2	3	11	/	/
Cc1cc(C)cc(NC(=O)c2ccc3c(=O)n(-c4ccccc4)c(SCC#N)nc3c2)c1	0	-1	9	-11	/	/
Cc1ccc2[nH]c3c(c2c1)CCCC3NC(=O)CCl (stereo not drawn)	0	7.3*	88*	0	1	-1
NS(=O)(=O)c1ccc(NC(=O)c2cc(-c3ccncc3)nc3ccccc23)cc1	0	1	10	19	/	/
COc1ccc(C2=NN(C(=O)c3ccccc3)C(c3cccc([N+](=O)[O-])c3)C2)cc1 (stereo not drawn)	0	-1	-7	1	/	/
COC(=O)c1cc(NC(=O)c2ccc(N3CC4CC(C3)c3cccc(=O)n3C4)c(NC(=O)Nc3ccccc3)c2)cc(C(=O)OC)c1 (stereo not drawn)	0	6.7*	-12	-2	1	8
